RE007 growth inh = less growth of the S. pombe RE007 Vpr strain | S. pombe RE007 Vpr strain, BacTiter-Glo ATP luminescence, 24 h | Potency, µM (doses to about 92.2 µM), for the others: at the highest dose activity change, negative = less growth, actives largely listed as inhibitors | actives 0.21% (n = 360,000); active = well fitted falling curve with a large enough effect; inconclusive = small, poorly fitted or top-dose-only effect; inactive = no such curve, though single readings can be large or run the other way; also: % is scaled to controls: 0 for no effect and ±100 for the full control effect; nearly all actives have a fitted effect of over 50% in size
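Fission yeast RE007 carrying one integrated HIV-1 vpr copy, seeded at OD 0.01 in PMG+AL medium with 23 nL pinned compound. Grown 24 h at 30 degrees; viability read by BacTiter-Glo luminescence after 5 min.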
Giardia FBPA inh = blocks Giardia fructose-bisphosphate aldolase activity. purified Giardia FBPA. Potency, µM (highest dose often 59.6 µM), for inactives: top-dose activity, negative = inhibition, hits mostly inhibitors. actives 0.71% (n = 290,000); also: % is scaled to controls: 0 for no effect and ±100 for the full control effect; nearly all actives have a fitted effect of over 55% in size
Target sequence (A8B2U2 whole entry, looked up): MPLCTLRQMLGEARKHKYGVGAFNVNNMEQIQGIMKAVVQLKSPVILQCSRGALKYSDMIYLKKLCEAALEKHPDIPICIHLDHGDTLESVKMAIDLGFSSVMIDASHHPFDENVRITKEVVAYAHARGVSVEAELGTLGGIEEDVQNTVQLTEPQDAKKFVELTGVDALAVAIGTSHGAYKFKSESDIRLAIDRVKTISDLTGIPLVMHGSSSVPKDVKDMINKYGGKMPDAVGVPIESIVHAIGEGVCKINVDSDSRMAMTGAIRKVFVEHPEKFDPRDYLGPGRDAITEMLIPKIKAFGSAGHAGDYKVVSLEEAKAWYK
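Giardia FBPA (40 nM reagent) was preincubated 10 min at RT with compound (up to 57.5 uM final), then substrate plus GAPDH/TPI/NAD/arsenate coupling system with diaphorase/resazurin was added; resorufin fluorescence (525/598 nm) was read after 20 min.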
LmPK inh = blocks Leishmania mexicana pyruvate kinase activity | purified LmPK, Kinase-Glo ATP luminescence, 1 h | Potency, µM (titrated, usually from 57.5 µM), inactives show at the highest dose activity change, negative = inhibition, most hits filed as inhibitors | actives 0.37% (n = 290,000) | AID 1721; also: % is scaled to controls: 0 for no effect and ±100 for the full control effect
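Kinase-Glo luminescence read after 1 h RT reaction of 0.1 nM LmPK with 0.5 mM PEP and 0.1 mM ADP. Activity scaled between uninhibited and enzyme-free controls.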
NS1 function inh = influenza NS1 inhibition | actives 0.4% (n = 270,000) | Potency, µM (highest dose often 46.1 µM), for the others: at the highest dose activity, positive = more growth | AID 2326; calls by dose curve; also: actives are rising curves; nearly all actives have a fitted effect of over 50% in size
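Read-out: OD600 growth recovery of NS1-expressing budding yeast. Cells grown overnight at 30C in -URA glucose medium, washed, resuspended and diluted 1:100 in 2% galactose assay medium, pH 6.0. Same strain lacking NS1 served as positive control.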
Sm TGR inh = blocks Schistosoma mansoni thioredoxin glutathione reductase. Q962Y6. purified TGR, DTNB reduction, TNB absorbance 405 nm. Potency, µM (top dose mostly 114 µM), for inactives: at the top dose activity change, negative = inhibition, usual class: inhibitors. actives 3% (n = 360,000); also: % is scaled to controls: 0 for no effect and ±100 for the full control effect; nearly all actives have a fitted effect of over 60% in size
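Kinetic colorimetric format: TGR-catalysed, NADPH-driven DTNB reduction monitored via TNB absorbance. Enzyme dispensed at 20 nM; compound exposure 15 min at room temperature before reaction start.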
Tb PYK inh = blocks Trypanosoma brucei pyruvate kinase; Q57TT1; actives 0.12% (n = 410,000); TbPYK enzyme, Kinase-Glo Plus ATP luminescence, 45 min; AID 624173; Potency, µM (highest dose often 76.8 µM), for inactives: top-dose activity, negative = inhibition, actives largely listed as inhibitors; also: % is scaled to controls: 0 for no effect and ±100 for the full control effect; nearly all actives have a fitted effect of over 50% in size
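In this concentration-response screen, enzyme-free wells defined baseline while DMSO plates tracked drift. Each reaction combined TbPYK, substrate, compound and 130 uM ADP for 45 min at room temperature. Kinase-Glo Plus luminescence gave the signal.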
* = called active by the depositor; ? = inconclusive; . = not tested or not shown; [ ] = remark or other dose. Shown are actives, neighbours in structure and some others; about 3.5% of the full set was active somewhere. Unless noted, calls follow the shape of the dose curve; as a rule, active = well fitted curve in the direction sought with a large enough effect; inconclusive = small, poorly fitted or top-dose-only effect, or another doubt; inactive = no such curve, though single readings can be large; an effect the other way counts as inactive or inconclusive. Potency is read from the fitted curve at half-maximal effect.

SMILES	RE007 growth inh	Giardia FBPA inh	LmPK inh	NS1 function inh	Sm TGR inh	Tb PYK inh
CCN(CC)Cc1cc(O)c(CN(CC)CC)cc1O	-3%	5.6µM*	-6%	-7%	3.2µM*	10µM*
Cc1occc1C(=O)Nc1ccc2c(c1)OCCO2	-15%	-24%	13µM*	-43%	-2%	-17%
O=C(NCc1ccc(F)cc1)c1ccc(CS(=O)(=O)Cc2ccc(F)cc2)o1	-3%	8%	-1%	-4%	-18%	2%
CC(=O)c1ccc(NC(=O)CCS(=O)(=O)c2ccc3c(c2)n(C)c(=O)c(=O)n3C)cc1	3%	0%	-7%	?	40µM*	-2%
COCCCNc1ncnc2c1sc1nc(-c3ccco3)c3c(c12)CC(C)(C)OC3	-5%	-2%	5%	5%	16µM*	-7%
COc1ccc(Cl)cc1NC(=O)NCc1cccnc1	-2%	.	-5%	-6%	5%	1%
N#C[C@H]1C[C@H]2C[C@@H]2N1C(=O)[C@@H](N)C12CC3CC(CC(O)(C3)C1)C2	.	.	.	.	.	-2%
Cc1cccc(NC(=O)c2ccc3snnc3c2)c1C	.	.	.	.	7%	4%
COC(=O)C1=C(O)/C(=C\c2ccc(OCC(=O)Nc3ccccc3)cc2)N=C1C	2%	.	-1%	-2%	2%	4%
COc1ccccc1C(=O)C1CCCN(C(=O)c2ccccc2C(C)=O)C1 (stereo not drawn)	-3%	-14%	-9%	4%	-9%	0%
Cc1cccc(-c2nc(CS(=O)CC(=O)NC3CCCC3)c(C)o2)c1 (stereo not drawn)	-2%	5%	6%	?	13µM*	4%
CCOC(=O)CSC(=S)NC(=O)c1ccc(OC)cc1	?	?	-3%	15%	8.9µM*	0%
CCS(=O)(=O)c1ccc2oc(Nc3ccccc3Br)nc2c1	-16%	15%	16µM*	-1%	6%	1%
COc1cccc(NC(=O)Cn2cc(S(=O)(=O)N3CCCC3)c(S(=O)(=O)N3CCCC3)c2)c1	.	.	.	.	20%	2%
CCOC(=O)C(CN1CCCC1)c1ccccc1 (stereo not drawn)	-11%	.	.	.	0%	3%
CN1CCN(C(CNC(=O)c2ccccc2)c2ccc3c(c2)OCO3)CC1 (stereo not drawn)	.	.	.	.	6%	-5%
CC1(C)Cc2c(C#N)c(NCCc3ccccc3)nc(-c3ccco3)c2CO1	?	0%	-1%	7%	?	?
O=C(C1CCC1)N1CCc2cc(S(=O)(=O)NCCc3ccccc3)ccc21	.	.	.	.	-7%	2%
Cc1cc2ccccc2c[n+]1CC(O)C[n+]1cc2ccccc2cc1C	.	.	.	1%	.	.
Cc1nnc(SCC(=O)OC2CC(C)CCC2C(C)C)[nH]c1=O (stereo not drawn)	-2%	8%	2%	8%	-1%	3%
Cc1nn(Cc2ccc(Cl)c(Cl)c2)c(C)c1NC(=O)c1cc(-c2ccco2)on1	-3%	-5%	5%	-34%	45µM*	-11%
COC(=O)/C=C/c1ccccc1S(=O)(=O)N(Cc1ccccc1)Cc1ccco1	10%	-7%	-27%	3%	18µM*	-15%
O=C(NCC(c1cccnc1)N1CCc2ccccc21)c1ccc(F)cc1 (stereo not drawn)	.	.	.	.	-10%	-5%
CN(C)c1oc(/C=C/c2cccs2)nc1S(=O)(=O)c1ccccc1	-6%	-10%	1%	2%	35µM*	6%
CCn1c2ccc(OC)cc2c2nc3ccccc3nc21	-12%	-1%	6%	-4%	1%	1%
O=C(NC(=S)NCc1ccccc1)c1cccs1	-28%	.	-1%	6%	79µM*	-8%

Source: PubChem (National Center for Advancing Translational Sciences (NCATS))
